Screen size: about 5,500 compounds; about 2,000 (36%) were called active. Roughly 18% stayed inconclusive and do not appear here. Cut-off read from the data, not from the text of the source: active = normalized growth mostly below about 0.91 (no sharp cut-off); inconclusive = no clear call, values can overlap the other calls; inactive = mostly above about 0.92. The list shows a part of the results.
Assay: chemical genetic growth profiling, strain panel (AID 1159580);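 note: tested at 20 µM; growth read once vehicle control cultures reached saturation at 30 °C; 1 = growth at the plate median or of vehicle wells; lower values mean less growth of the strain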
Details: growth OD

Measured: normalized growth

CC(CN1c2ccccc2Sc2cccnc21)N(C)C (stereo not given)
inactive: S. cerevisiae deletion strains, locus YAL013W, strain DEP1, hits give low values 1.02 | S. cerevisiae deletion strains, locus YBR021W, strain FUR4, hits give low values 0.987 | S. cerevisiae deletion strains, locus YBR229C, strain ROT2, hits give low values 1.02 | S. cerevisiae deletion strains, locus YCL029C, strain bik1, hits give low values 0.988 | S. cerevisiae deletion strains, locus YDL035C, strain GPR1, hits give low values 1.02 | S. cerevisiae deletion strains, locus YDL074C, strain BRE1, hits give low values 1.04 | S. cerevisiae deletion strains, locus YDL101C, strain DUN1, hits give low values 1.03 | S. cerevisiae deletion strains, locus YDL134C, strain PPH21, hits give low values 1.01 | S. cerevisiae deletion strains, locus YDL192W, strain arf1, hits give low values 0.993 | S. cerevisiae deletion strains, locus YDR101C, strain arx1, hits give low values 0.979 | S. cerevisiae deletion strains, locus YDR150W, strain NUM1, hits give low values 1.02 | S. cerevisiae deletion strains, locus YDR162C, strain NBP2, hits give low values 1.04 | S. cerevisiae deletion strains, locus YDR318W, strain mcm21, hits give low values 0.983 | S. cerevisiae deletion strains, locus YDR388W, hits give low values 0.994 | S. cerevisiae deletion strains, locus YDR502C, strain sam2, hits give low values 1.01 | S. cerevisiae deletion strains, locus YEL061C, strain CIN8, hits give low values 1.02 | S. cerevisiae deletion strains, locus YER110C, hits give low values 0.978 | S. cerevisiae deletion strains, locus YER155C, strain BEM2, hits give low values 1.01 | S. cerevisiae deletion strains, locus YER167W, strain BCK2, hits give low values 1.02 | S. cerevisiae deletion strains, locus YGL078C, strain dbp3, hits give low values 0.988 | S. cerevisiae deletion strains, locus YGL086W, strain mad1, hits give low values 0.992 | S. cerevisiae deletion strains, locus YGL248W, strain PDE1, hits give low values 1.02 | S. cerevisiae deletion strains, locus YGR078C, strain PAC10, hits give low values 1.02 | S. cerevisiae deletion strains, locus YGR135W, strain pre9, hits give low values 1.01 | S. cerevisiae deletion strains, locus YGR229C, strain SMI1, hits give low values 1.05 | S. cerevisiae deletion strains, locus YGR252W, strain gcn5, hits give low values 0.956 | S. cerevisiae deletion strains, locus YHR030C, strain SLT2, hits give low values 1.01 | S. cerevisiae deletion strains, locus YHR079C, strain IRE1 (second series), hits give low values 0.999 | S. cerevisiae deletion strains, locus YHR094C, strain hxt1, hits give low values 1 | S. cerevisiae deletion strains, locus YHR129C, strain ARP1, hits give low values 1 | S. cerevisiae deletion strains, locus YHR200W, strain rpn10, hits give low values 0.995 | S. cerevisiae deletion strains, locus YIL066C, strain RNR3, hits give low values 1.01 | S. cerevisiae deletion strains, locus YIL073C, strain SPO22, hits give low values 0.999 | S. cerevisiae deletion strains, locus YIL125W, strain kgd1, hits give low values 0.999 | S. cerevisiae deletion strains, locus YIR030C, strain dcg1, hits give low values 0.992 | S. cerevisiae deletion strains, locus YJL095W, strain BCK1, hits give low values 1.01 | S. cerevisiae deletion strains, locus YJL134W, strain LCB3, hits give low values 1.05 | S. cerevisiae deletion strains, locus YJL168C, strain set2, hits give low values 0.998 | S. cerevisiae deletion strains, locus YJL187C, strain SWE1 (second series), hits give low values 1.02 | S. cerevisiae deletion strains, locus YJR043C, strain POL32, hits give low values 1.01 | S. cerevisiae deletion strains, locus YJR075W, strain HOC1, hits give low values 1.02 | S. cerevisiae deletion strains, locus YKL009W, strain mrt4, hits give low values 1 | S. cerevisiae deletion strains, locus YKL068W, hits give low values 1 | S. cerevisiae deletion strains, locus YKL085W, strain MDH1 (second series), hits give low values 0.995 | S. cerevisiae deletion strains, locus YKL085W, strain MDH1, hits give low values 0.995 | S. cerevisiae deletion strains, locus YKL190W, strain CNB1, hits give low values 1.03 | S. cerevisiae deletion strains, locus YKR001C, strain vps1, hits give low values 0.999 | S. cerevisiae deletion strains, locus YLR039C, strain RIC1, hits give low values 1.06 | S. cerevisiae deletion strains, locus YLR058C, strain SHM2, hits give low values 1.01 | S. cerevisiae deletion strains, locus YLR102C, strain apc9, hits give low values 0.991 | S. cerevisiae deletion strains, locus YLR262C, strain YPT6, hits give low values 1.15 | S. cerevisiae deletion strains, locus YLR268W, strain sec22, hits give low values 0.998 | S. cerevisiae deletion strains, locus YLR330W, strain CHS5, hits give low values 1.01 | S. cerevisiae deletion strains, locus YLR342W, strain FKS1 (second series), hits give low values 1.03 | S. cerevisiae deletion strains, locus YLR371W, strain rom2, hits give low values 0.995 | S. cerevisiae deletion strains, locus YLR418C, strain cdc73, hits give low values 1.04 | S. cerevisiae deletion strains, locus YML016C, strain PPZ1, hits give low values 1.02 | S. cerevisiae deletion strains, locus YML032C, strain rad52, hits give low values 0.989 | S. cerevisiae deletion strains, locus YML124C, strain tub3, hits give low values 0.998 | S. cerevisiae deletion strains, locus YMR078C, strain ctf18, hits give low values 0.999 | S. cerevisiae deletion strains, locus YMR223W, strain ubp8, hits give low values 0.995 | S. cerevisiae deletion strains, locus YMR263W, strain SAP30, hits give low values 1.03 | S. cerevisiae deletion strains, locus YMR307W, strain GAS1, hits give low values 1.06 | S. cerevisiae deletion strains, locus YNL067W, strain RPL9B, hits give low values 1.02 | S. cerevisiae deletion strains, locus YNL128W, strain TEP1, hits give low values 1.02 | S. cerevisiae deletion strains, locus YNL153C, strain GIM3, hits give low values 1.03 | S. cerevisiae deletion strains, locus YNL233W, strain BNI4, hits give low values 1.01 | S. cerevisiae deletion strains, locus YNL250W, strain rad50, hits give low values 0.992 | S. cerevisiae deletion strains, locus YNL271C, strain bni1, hits give low values 1.01 | S. cerevisiae deletion strains, locus YNL298W, strain CLA4, hits give low values 0.988 | S. cerevisiae deletion strains, locus YNL307C, strain MCK1, hits give low values 0.991 | S. cerevisiae deletion strains, locus YNL322C, strain KRE1, hits give low values 1.01 | S. cerevisiae deletion strains, locus YNR052C, strain pop2, hits give low values 0.994 | S. cerevisiae deletion strains, locus YOL006C, strain TOP1, hits give low values 1.03 | S. cerevisiae deletion strains, locus YOL012C, strain htz1 0.957 | S. cerevisiae deletion strains, locus YOL147C, strain pex11, hits give low values 0.991 | S. cerevisiae deletion strains, locus YOR061W, strain CKA2, hits give low values 1.02 | S. cerevisiae deletion strains, locus YOR069W, strain VPS5, hits give low values 1 | S. cerevisiae deletion strains, locus YOR136W, strain idh2, hits give low values 0.979 | S. cerevisiae deletion strains, locus YOR144C, strain elg1, hits give low values 0.999 | S. cerevisiae deletion strains, locus YOR184W, strain ser1, hits give low values 0.985 | S. cerevisiae deletion strains, locus YOR316C, strain cot1, hits give low values 0.997 | S. cerevisiae deletion strains, locus YPL055C, strain LGE1, hits give low values 1.04 | S. cerevisiae deletion strains, locus YPL241C, strain CIN2, hits give low values 1 | S. cerevisiae deletion strains, locus YPR119W, strain clb2, hits give low values 0.995 | S. cerevisiae deletion strains, locus YPR141C, strain kar3, hits give low values 0.997 | S. cerevisiae deletion strains, locus YPR163C, strain tif3, hits give low values 1 | S. cerevisiae deletion strains, locus YPR167C, strain met16, hits give low values 1 | S. cerevisiae deletion strains, strain wtn01, hits give low values 1.01 | S. cerevisiae strains, strain wild type, hits give low values 1.01
